# Assay outcomes (PubChem BioAssay)
# This is a sample that favours compounds with a hit; in the whole collection about 0.74% have one here.
# PINK1 expr mod: changes PINK1 expression; PINK1 immunofluorescence, high-content cytometry, 24 h; hit rate 0.2% among 410,000; Potency, µM (titrated, usually from 76.6 µM), without a hit: at the highest dose activation (PINK1 increase), hits mostly activators; active = well fitted activation curve with a large enough effect; inconclusive = small, poorly fitted or top-dose-only effect; cell line not stated here; also: potency is read from the fitted curve at half-maximal effect; % of control where 0% means no effect; nearly all actives have a fitted effect of over 65% in size
#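 PINK1 protein level read as immunofluorescence by microplate cytometer in a fixed, stained stable cell line after 24 h exposure to five compound concentrations, with CCCP as control.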
# LDHA block: LDHA (human) enzyme inhibition; purified LDHA, NADH/diaphorase-resazurin fluorescence; active compounds read low; activity change, % (values are at about 110 or 230 µM); hit rate 0.15% among 480,000; AID 1347041; in the data active = activity change below about -30%; inconclusive = mostly about -25% to -30%;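 also: plate controls were DMSO wells for no effect and wells without enzyme for full effect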
#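 Human LDH5 at 2 nM final in Tris HCl pH 7.4 with 0.06 mM NADH and 0.2 mM pyruvate, reacted 5 minutes at room temperature. Remaining NADH coupled via diaphorase/resazurin; resorufin fluorescence read at 0 and 20 minutes, normalized to enzyme-free and DMSO wells.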
# Glioma ERSR ind: induces the endoplasmic reticulum stress response in human glioma cells. AID 602332. U87-MG GRP78 promoter luciferase reporter, 16 h. hit rate 0.02% among 420,000. Potency, µM, for the others: at the highest dose activation, most hits filed as activators; also: potency is read from the fitted curve at half-maximal effect; series mostly up to about 76 µM; % of control where 0% means no effect; nearly all actives have a fitted effect of over 35% in size
#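 Stably transfected U87-MG human glioma cells carrying a GRP78-based luminescent sensor were seeded at 1000 cells/well, pin-dosed with compounds and incubated 16 h. Luciferase reagent was then added, and end-point luminescence was read after 10 min at room temperature.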
# Vif-A3G inh: inhibitors of Vif-APOBEC3G interaction. hit rate 0.076% among 410,000. Q9HC16. HeLa A3G-eYFP + Vif (tagged APOBEC3G with the HIV-1 protein that degrades it), YFP fluorescence, overnight. Potency, µM (titrated, usually from 46.1 µM), inactives show top-dose activity, negative = active, actives largely listed as inhibitors. AID 602310; also: potency is read from the fitted curve at half-maximal effect; % is scaled to controls: 0 for no effect and ±100 for the full control effect; nearly all actives have a fitted effect of over 60% in size
# Target sequence (Q9HC16 whole entry, looked up): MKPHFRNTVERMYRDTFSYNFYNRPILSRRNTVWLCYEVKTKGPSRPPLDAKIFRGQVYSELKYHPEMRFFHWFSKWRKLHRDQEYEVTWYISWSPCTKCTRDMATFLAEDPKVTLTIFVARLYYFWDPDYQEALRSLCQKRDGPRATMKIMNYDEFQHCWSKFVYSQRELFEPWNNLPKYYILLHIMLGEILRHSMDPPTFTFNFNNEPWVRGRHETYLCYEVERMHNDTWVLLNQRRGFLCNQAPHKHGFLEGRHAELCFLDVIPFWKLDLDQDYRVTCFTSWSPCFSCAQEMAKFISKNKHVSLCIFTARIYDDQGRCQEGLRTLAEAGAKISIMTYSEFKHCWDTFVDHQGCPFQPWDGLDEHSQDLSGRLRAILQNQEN
#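 HeLa cells stably expressing Vif and C-terminally eYFP-tagged A3G, seeded overnight at 37 deg C, then exposed to compound by pintool overnight at 37 deg C. Rise in yellow fluorescence (Ex 488/Em 500-530, Acumen) marks blocked Vif-driven A3G degradation.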
# Akt phos inh: inhibitors of Akt phosphorylation; Neuro2A IGF-stimulated pAkt S473 HTRF, 20 min; active compounds read low; activity change, % for hits at 50 µM; hit rate 0.32% among 360,000; AID 651550; in the data active = activity change below about -80%; inconclusive = mostly about -51% to -80%; also: % is scaled to controls: 0 for no effect and ±100 for the full control effect
#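 Single-point screen (50 µM final compound) in Neuro2A cells stimulated 20 min with 6 nM IGF at 37 deg C. After lysis, Ser473-phosphorylated Akt read by HTRF (ex 330 nm, em 615/665 nm) as the 665/615 ratio.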
# Vif-APOBEC3F blk: inhibitors of Vif-A3F interaction; hit rate 0.2% among 390,000; Potency, µM (highest dose often 46.1 µM), for inactives: at the top dose activity, negative = active; HeLa A3F-eYFP + Vif (tagged APOBEC3F with the HIV-1 protein that degrades it), YFP fluorescence increase; also: potency is read from the fitted curve at half-maximal effect; % of control where 0% means no effect; nearly all actives have a fitted effect of over 65% in size
#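 Fluorescence increase (Ex 488/Em 500-530) after overnight compound treatment at 37 deg C flags inhibition of Vif-driven A3F-eYFP loss in stable HeLa A3F-eYFP/Vif cells seeded overnight beforehand.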
# * hit, by the source's call; i = inactive; ? = inconclusive; · = not tested or not shown; ! = a repeat was not active; [ ] = remark or other dose. Unless noted, calls follow the shape of the dose curve; as a rule, active = well fitted curve in the direction sought with a large enough effect; inconclusive = small, poorly fitted or top-dose-only effect, or another doubt; inactive = no such curve, though single readings can be large; an effect the other way counts as inactive or inconclusive.
SMILES,PINK1 expr mod,LDHA block,Glioma ERSR ind,Vif-A3G inh,Akt phos inh,Vif-APOBEC3F blk
Cc1cc(NC(=O)CCc2ncc(-c3ccccc3Cl)o2)ccc1Br,·,-10,·,·,·,·
O=C(CSc1nnc(-c2cccs2)n1-c1ccccc1)Nc1ccc(Cl)cn1,·,0,·,·,·,·
Cc1cccc(-n2c(SCC(=O)N3CCCC3)nc3n[nH]c(C)c3c2=N)c1,-6%[38.3 µM],-4,-3%,-1%,-104%*,-7%
COc1ccc(Nc2nc3cc(C)ccc3cc2C#N)cc1,8%,-1,-1%,?,i,22µM*
COc1ccc(-c2nnc(SCC(=O)N(C)C3CCCCC3)o2)cc1OC,0%,1,2%,1%,·,0%
COC(=O)C1C(O)=C(C=Nc2cccc3ccccc23)C(=O)CC1(C)C (stereo not drawn),1%,19,-4%,-5%,i,4%
CN(C)CCOCCOc1ccccc1-c1ccccc1,0%[38.3 µM],-47*,-1%,1%,i,-1%
Brc1ccc(CNCCCn2ccnc2)cc1,·,0,·,·,·,·
O=C(NC1CCCC1)c1cc2c(F)cccc2s1,·,-30*,·,·,·,·
Cc1cc(N2CCOCC2)nc(-c2ccccc2O)n1,-2%,-1,9%,1%,i,-6%
COc1ccccc1CNC(=O)c1cc2sccc2n1C,3%[38.3 µM],-2,2%,-8%,i,-3%
COC(=O)c1c(C)c2c(C)cc3ccccn3c-2c1C(=O)OC,-1%,-3,0%,2%,-104%*,4%
CCN(CC)c1ccc2nc3ccc(N)cc3[n+](-c3ccccc3)c2c1,10µM*,22,-11%,7%,i,2%
Cc1ccccc1OCCCC(=O)NCc1ccco1,8%[38.3 µM],-3,-2%,-1%,-101%*,5%
O=C(OCC(=O)N1CCC(Cc2ccccc2)CC1)c1cc(=O)c2ccccc2o1,·,-5,·,·,·,·
CCOc1nc(C)ccc1-c1noc(-c2ccncc2)n1,0%,-5,-2%,2%,i,-4%
Nc1ccccc1N1CCN(C(=O)c2ccccc2)CC1,-2%,-2,-5%,2%,-103%*,0%
CC(C)=CCNc1ncnc2c1c(C#N)cn2C1OC(CO)C(O)C1O (stereo not drawn),-3%,-52*,-3%,-26%,i,-9%
Cc1sc(-c2cc3c([nH]c2=O)CC(c2ccccc2)CC3=O)nc1-c1ccc(Cl)cc1 (stereo not drawn),5%,-2,-5%,10µM*,·,13µM*
OC(COc1ccc2c(c1)CCC2)Cn1cnc2ccccc21 (stereo not drawn),1%,1,3%,0%,-123%*,0%
Cc1nn(C)c2ncc(C(=O)c3ccccc3O)cc12,1%,-4,-1%,0%,i,1%
COc1cnn(-c2ccccc2)c(=O)c1N(C)C,13µM*,1,-2%,1%,i,-3%
Cc1cc2ccccn2c1C(=O)c1ccc([N+](=O)[O-])o1,?,-5,-14%,?,i,11µM*
CN1C(=O)CC(N2CCN(C(=O)CN3CCCC3)CC2)C1=O (stereo not drawn),0%,-4,1%,0%,i,3%
CC(C)CSC1=NSC2=NC(=O)/C(=C\c3coc4ccccc4c3=O)C(=N)N12,?,-6,2%,?,i,22µM*
SMILES,PINK1 expr mod,LDHA block,Glioma ERSR ind,Vif-A3G inh,Akt phos inh,Vif-APOBEC3F blk
O=C(Nc1ccc([N+](=O)[O-])cc1)C(Cc1ccccc1)N1C(=O)c2cccc3cccc(c23)C1=O (stereo not drawn),10%,1,?,10µM*,i,?
CN(C)c1ccc(/C=C/c2ccnc3ccccc23)cc1O,3%,4,-2%,11µM*,·,·
COC(=O)c1ccc(NC(=O)N2CCOCC2)cc1,0%,1,-2%,-9%,-121%*,-2%
CCC(Sc1nnc2c(Cl)cc(C(F)(F)F)cn12)C(=O)Nc1cc(C)on1 (stereo not drawn),·,-3,·,·,·,·
N#CC(=Cc1ccccn1)c1nc(-c2ccc(Cl)cc2)cs1,10%,-3,-2%,5.6µM*,i,?
CC(C)(C)S(=O)N1Cc2cc(C(=O)O)nc(-c3cccc(-c4cc5ccccc5o4)c3)c2[C@H]1CCO (stereo partly drawn),0%,-32*,-3%,-4%,i,·
CCn1c(Cc2ccccc2)nnc1SCC(=O)N1CCCC1=O,-1%,-5,-6%,1%,i,0%
COc1cc(/C=C2\SC(=S)N(NC(=O)c3ccncc3)C2=O)ccc1O,-1%,1,-2%,-9%,i,-11%
COC(=O)c1[nH]c2ccc(C)cc2c1NS(=O)(=O)c1ccc(F)c(C)c1,0%,-2,-5%,-5%,i,-4%
Cn1nc(C(=O)N2CCC(n3c(=O)[nH]c4ccccc43)CC2)c2ccccc2c1=O,·,-1,·,·,·,·
CN1CCN(NC(=O)c2ccc(Cl)c([N+](=O)[O-])c2)CC1,2%,-7,-8%,-1%,-112%*,2%
CC1CCc2c(nc3nc[nH]n3c2=O)C1 (stereo not drawn),1%,-7,-15%,1%,-102%*,-15%
Cc1ccc(NC(=O)c2ccccc2NS(=O)(=O)c2ccc(Cl)s2)cc1S(=O)(=O)N1CCOCC1,40µM*,-3,-4%,-2%,i,-5%
CCNCc1ccc(O)c(OCC)c1,·,-4,·,·,·,·
CCNc1nc(N)nc(Oc2ccc(C(=O)OC)cc2)n1,0%,-1,-4%,0%,-95%*,·
COc1ccc(-n2nc3c(N4CCCC(C(=O)NCCc5ccccc5C)C4)nnc(C)c3c2C)cc1 (stereo not drawn),-1%,4,-8%,?,·,22µM*
COc1ccc(CN2CCN(Cc3c[nH]c4ccccc34)CC2)cc1OC,0%,-32*,-3%,0%,i,-11%
CCc1cc(/C=C/c2ccnc3ccccc23)ccc1N(C)C,2%,-4,8%,?,·,·
O=S(=O)(NNc1ncc(C(F)(F)F)cc1Cl)c1ccc(F)cc1F,4%,8,-3%,1%,i,3%
CCc1c(C)nc2ncnn2c1Sc1ccc(NC(=O)c2ccc(OC)c(OC)c2)cc1,·,-3,·,·,·,·
O=C1c2cccc3c(N4CCCCC4)ccc(c23)C(=O)N1c1cccc(O)c1,5%,-8,2%,?,i,4µM*
CC(C)(C)c1ccccc1OCCCCCn1ccnc1,?,-19,-6%,6%,i,?
Cc1ccc(C(=O)NCc2ccco2)cc1[N+](=O)[O-],0%,-3,18%,-1%,i,-12%
Cc1ccc(NC(=S)NNc2ncc(C(F)(F)F)cc2Cl)c(C)c1,7%,-4,-13%,-3%,i,9%
Cn1cnc2c1c(=O)n(Cc1cccc(F)c1)c(=O)n2C,1%,-1,-2%,2%,i,4%
Cc1noc(C(C)N2CCN(C(=O)c3ccccn3)CC2)n1 (stereo not drawn),·,-15,·,·,·,·
CCOC(=O)c1cc(-c2ccc3c(c2)OCO3)nc2onc(C)c12,7%,-6,-2%,2%,-117%*,4%
CCc1cccc2c(C(=O)C(=O)Nc3cccc(F)c3)c[nH]c12,·,1,·,·,·,·
CCOC(=O)c1c(C)nc2sc3c(=O)n(-c4ccc(OC)cc4)cnc3c2c1-c1ccc(OC)cc1,1%,-5,0%,5%,-111%*,-4%
